Here are results for 40 molecules from PubChem BioAssay.

Calls of active or inactive are those of the source. How the calls were made is not given here.

As usually defined, the inhibition is the percentage by which the read-out fell short of the control.

The target in the experiment is Pantothenate synthetase (Mycobacterium tuberculosis (strain ATCC 25618 / H37Rv)) (UniProt P9WIL5). The experiment can be described thus: Coupled enzyme confirmation of inhibitors against recombinant Mtb PanC (AID 375).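 Further: 0% = full reaction with vehicle and 100% = no enzyme background.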 Particulars: coupled enzyme assay; at 10 µM, hits give high values.
Pantothenate synthetase (Mycobacterium tuberculosis (strain ATCC 25618 / H37Rv)), sequence (P9WIL5 whole entry, looked up): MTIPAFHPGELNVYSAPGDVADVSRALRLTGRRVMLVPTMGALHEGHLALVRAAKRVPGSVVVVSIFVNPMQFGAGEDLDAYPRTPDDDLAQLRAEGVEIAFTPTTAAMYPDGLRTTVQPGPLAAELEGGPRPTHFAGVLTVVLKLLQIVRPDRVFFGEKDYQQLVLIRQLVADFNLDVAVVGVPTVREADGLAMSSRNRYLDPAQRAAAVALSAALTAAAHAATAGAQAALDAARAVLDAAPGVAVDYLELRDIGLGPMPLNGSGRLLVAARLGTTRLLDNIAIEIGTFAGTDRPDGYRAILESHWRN
`COc1cc(/C=C/C(=O)CC(=O)/C=C/c2ccc(O)c(OC)c2)ccc1O`: the inhibition was 10% (inactive). The same measure for `Cc1ccc(C)n1-c1ccc(N2CCOCC2)cc1`: 0% (inactive); for `COc1cccc(NC(=O)N(CCCN2CCOCC2)C(C)c2cc3cccc(OC)c3o2)c1` (stereo not given): 0% (inactive); for `Cc1nc2ccc(S(=O)(=O)NC(C(=O)N3CCCC3)C(C)C)cc2s1` (stereo not given): 0% (inactive). For the molecule `Cc1c2c(nc3nc4ccccc4n13)CC(C)(C)CC2=O`, the inhibition was 8% (inactive).

On to `CCOC(=O)Nc1ccc(OC)cc1S(=O)(=O)N1CCCCC1`, for which the inhibition was 0% (inactive). For the molecule `COc1ccc(S(=O)(=O)NCC(c2cccnc2)N2CCN(C)CC2)cc1C` (stereo not given), the inhibition was 0% (inactive). Turning to `O=C(Nc1ccccc1)N1C(=O)C2(OCCO2)c2ccccc21`, the inhibition was 0% (inactive). With `C=CCn1c(COc2ccc(CC)cc2)nnc1SC/C(O)=C(\C#N)c1nc2ccccc2[nH]1`, the inhibition was 5% (inactive). The same measure for `COc1ccc(-n2c(COc3ccccc3)nnc2SCc2ccc(C#N)cc2)cc1`: 0% (inactive); for `O=C(Nc1cccnc1N1CCOCC1)c1ccco1`: 10% (inactive); for `CCCSc1nc(N)c(C#N)c(-c2ccc(C)cc2)c1C#N`: 2% (inactive). Consider `CCCc1[nH]nc2c1C(c1cccc(OC(=O)c3ccco3)c1)C(C#N)=C(N)O2` (stereo not given), for which the inhibition was 1% (inactive). For the molecule `Nc1nc(C2C(=O)CCCC2=O)cs1`, the inhibition is 0% (inactive). Consider `CC(=O)C1=C(O)C(=O)N(Cc2ccco2)C1c1ccc(F)cc1` (stereo not given), for which the inhibition is 10% (inactive).

As to `CC(NC(=O)c1ccc2c(c1)OCO2)C(c1cccs1)N1CCOCC1` (stereo not given), the inhibition was 9% (inactive). The same measure for `Cc1ccc(NC(=O)C2CC=CCC2C(=O)N2CCCCC2)cc1` (stereo not given): 0% (inactive); for `CC1=NC(Nc2nc(C)c3ccccc3n2)=NC(C)(C)C1`: 0% (inactive); for `CC(=O)Nc1ccccc1OCC(=O)c1cc(C)n(Cc2cccs2)c1C`: 0% (inactive).

On to `C/C=C/Cn1c(SCCCc2ccccc2)nc2c1c(=O)[nH]c(=O)n2C`, for which the inhibition was 0% (inactive). For `O=C(Nc1ccc(Cl)cn1)c1cccnc1`, the inhibition is 0% (inactive). Consider `COC(=O)c1cc2ccsc2n1CC(=O)Nc1cc(C)cc(C)c1`, for which the inhibition was 0% (inactive).

`Cc1ccc(CCNC(=O)CC2Oc3ccc(C)cc3NC2=O)cc1` (stereo not given): the inhibition was 0% (inactive). On to `CCOC(=O)C1CCCN(C/C(O)=C(\C#N)c2nc(-c3ccc(Cl)cc3)cs2)C1` (stereo not given), for which the inhibition is 5% (inactive). On to `Cc1ccc(-c2ccc(=O)n(CC(=O)NCCCN3CCCCC3C)n2)cc1` (stereo not given), for which the inhibition was 0% (inactive). As for `COc1ccc(C(NC(C)=O)c2ccc3cccnc3c2O)c(OC)c1` (stereo not given), the inhibition was 0% (inactive). Take `CCCCOC(=O)Nc1nc2ccc(OC)cc2s1`: the inhibition was 5% (inactive). Take `CN(CC(O)COc1ccc(OCC(O)CN(C)C2CCCCC2)cc1)C1CCCCC1` (stereo not given): the inhibition is 4% (inactive). Regarding `COC(=O)c1c(NC(=O)CSc2nnnn2C)sc(C)c1C`, the inhibition is 0% (inactive).

`CC(C)c1nnc(NC(=O)c2cnccn2)s1`: the inhibition is 0% (inactive). On to `CCOC(=O)c1ccccc1NC(=O)c1c(O)c2ccccc2n(CC)c1=O`, for which the inhibition is 0% (inactive). `Cc1cc(C)c2c(=O)n(CC(=O)NCCCN3CCN(c4ccccc4F)CC3)sc2n1`: the inhibition is 0% (inactive). Regarding `O=C(Nc1ccc(S(=O)(=O)NCCc2ccccc2)cc1)c1ccc(Br)o1`, the inhibition was 3% (inactive). `CCOC(=O)c1cc2oc(C)cc2n1CC(=O)OC1CCCCC1`: the inhibition was 1% (inactive).

With `COc1ccccc1NC(=O)N1CCCC1C(=O)NC1CCCCC1` (stereo not given), the inhibition was 0% (inactive).

For the molecule `CC(C)CNS(=O)(=O)c1ccc(CCC(=O)NCc2ccco2)cc1`, the inhibition was 2% (inactive).

In the case of `CC1CC(C)CN(CC(=O)Nc2ccc(S(N)(=O)=O)cc2)C1` (stereo not given), the inhibition is 0% (inactive). `CCOCC(=O)Nc1ccc(S(=O)(=O)N2CCOCC2)cc1`: the inhibition was 0% (inactive). As to `C[C@]12CC[C@@H]3c4ccc(O[C@@H]5O[C@H](C(=O)O)[C@@H](O)[C@H](O)[C@H]5O)cc4CC[C@H]3[C@@H]1C[C@@H](O)[C@@H]2O`, the inhibition is 14% (inactive). With `COc1ccc(-c2cc(N3CCCC3)n3ncnc3n2)cc1` the figure was 9% (inactive).
